Screening data deposited in PubChem by National Center for Advancing Translational Sciences (NCATS).
Rab9 prom act – activates the Rab9 promoter | Huh7 Rab9 promoter-luciferase reporter, luminescence, 24 h | Potency, µM (doses to about 9.22 µM), usual class: activators | actives 2.8% (n = 320,000) | AID 485297; further: nearly all actives have a fitted effect of over 60% in size
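Rab9 promoter-driven luciferase in stably transfected Huh7 cells; 1500 cells/well rested 2 h, exposed to compound in DMSO for 24 h at 37 °C, 5% CO2. Luminescence read 10 min after adding luciferase reagent at ambient temperature.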
ELG1 genotox – inducers of genotoxicity in HEK293T ELG1-luciferase cells. HEK293T ELG1-luciferase reporter, luminescence, 16 h. Potency, µM (titrated, usually from 46 µM), hits mostly activators. actives 1.3% (n = 330,000); further: nearly all actives have a fitted effect of over 60% in size
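DMSO vehicle served as control against compound-treated ELG1-luciferase HEK293T cells; exposure lasted 16 hr at 37 °C and 5% CO2, followed by ONE-Glo luminescence detection after 30 min.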
FLuc modulator – inhibits or activates purified firefly luciferase, miR-21 counter-screen | P08659 | purified FLuc, Km substrates, luminescence inhibition | Potency, µM (titrated, usually from 57.5 µM), most hits filed as inhibitors | actives 6.9% (n = 360,000) | AID 588342; further: nearly all actives have a fitted effect of over 55% in size
Target sequence (P08659 whole entry, looked up): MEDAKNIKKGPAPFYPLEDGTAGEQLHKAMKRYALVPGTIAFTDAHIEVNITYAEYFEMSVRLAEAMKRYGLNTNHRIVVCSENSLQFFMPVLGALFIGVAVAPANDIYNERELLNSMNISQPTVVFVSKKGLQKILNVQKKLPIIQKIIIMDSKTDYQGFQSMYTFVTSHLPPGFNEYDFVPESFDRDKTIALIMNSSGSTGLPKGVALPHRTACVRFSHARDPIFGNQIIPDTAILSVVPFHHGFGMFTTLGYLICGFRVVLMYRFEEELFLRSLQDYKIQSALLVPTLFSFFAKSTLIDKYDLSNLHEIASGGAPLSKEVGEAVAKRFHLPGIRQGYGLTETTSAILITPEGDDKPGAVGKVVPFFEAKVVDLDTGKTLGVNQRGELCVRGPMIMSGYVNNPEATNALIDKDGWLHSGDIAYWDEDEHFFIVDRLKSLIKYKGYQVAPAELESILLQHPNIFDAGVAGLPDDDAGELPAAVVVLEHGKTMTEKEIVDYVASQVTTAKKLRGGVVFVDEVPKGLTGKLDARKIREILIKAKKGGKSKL
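Purified P. pyralis luciferase (10nM final) with 10uM D-luciferin and 10uM ATP (Km levels) in 50mM Tris acetate pH 7.5, 10mM Mg acetate, 0.01% Tween-20, 0.05% BSA; qHTS 6-point titration, ~60 µM downward; luminescence read.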
SMN2 splice enh – enhancers of SMN2 splice variant expression. HEK293 SMN2-luciferase splicing reporter, luminescence, 30-36 h. Potency, µM (series often up to 46.1 µM), most hits filed as activators. actives 2.8% (n = 210,000); further: nearly all actives have a fitted effect of over 55% in size
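HEK293 cells carry an SMN2 […]–luciferase reporter in which exon 7 inclusion puts luciferase in frame. Cells were plated 10-12 h before compound addition, then incubated 30-36 h at 37C. ONE-Glo luminescence was read; sodium butyrate at 4.5 mM final served as control.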
NPC1 prom act – activates the NPC1 promoter. AID 485313. Huh7 NPC1 promoter luciferase reporter, 24 h. actives 2.4% (n = 320,000). Potency, µM (top dose mostly 9.22 µM), most hits filed as activators; further: nearly all actives have a fitted effect of over 60% in size
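Stable NPC1-promoter luciferase Huh7 line; cpd (DMSO) 24 h, 37 °C, 5% CO2; Amplite luciferase reagent 10 min RT; luminescence readout. qHTS format.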
KinaseGlo FLuc – counter-screen: inhibitors of Kinase-Glo firefly luciferase. Q27757. Potency, µM (titrated, usually from 38.3 µM), most hits filed as inhibitors. actives 0.28% (n = 200,000). Kinase-Glo luciferase, ATP luminescence, 8 min; further: nearly all actives have a fitted effect of over 60% in size
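Compound is pinned into ATP-containing buffer (10 uM ATP, imidazole pH 7.2, 7 mM MgCl2). Kinase-Glo luciferase reagent is then added. Light output is recorded following an 8-min room-temperature incubation.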
A number is an active result; [ ] = dose if it differs, or a comment. The list is not random: actives were taken first. Their share in the collection is about 7.4%. The call rests on the fitted dose curve; in most records, active means well fitted curve in the direction sought with a large enough effect; inconclusive means small, poorly fitted or top-dose-only effect, or another doubt; inactive means no such curve, though single readings can be large; an effect the other way counts as inactive or inconclusive.

Screening O=C(NCc1ccccc1)c1cccnc1Sc1ccccc1 returned Rab9 prom act inactive, ELG1 genotox inactive, FLuc modulator inactive and NPC1 prom act inactive.
`O=S(=O)(O)c1cc2oc(-c3ccccc3)nc2c2ccccc12` gave Rab9 prom act inactive, ELG1 genotox inactive, FLuc modulator 9.5µM and NPC1 prom act inactive.
Screening CC(=O)c1cccc(NC(=O)c2ccc3c(Cl)c4c(nc3c2)CCCC4)c1 returned Rab9 prom act inactive, ELG1 genotox inactive, FLuc modulator inconclusive, SMN2 splice enh inactive, NPC1 prom act inactive and KinaseGlo FLuc inactive.
Nc1n[nH]c(=S)n1/N=C1/C(=O)Nc2ccccc21 was read as Rab9 prom act inactive, ELG1 genotox inactive, FLuc modulator 15µM, SMN2 splice enh inactive, NPC1 prom act inactive and KinaseGlo FLuc inactive.
Screening COc1ccc(NC(=O)CCCc2nnc3n(C(C)C)c(=O)c4sccc4n23)cc1Cl returned FLuc modulator inactive.
For CC(=O)Nc1ccc(SC[C@H](CC(C)C)N2CCN(CCc3ccccc3)CCC2=O)cc1 the results were Rab9 prom act inactive, ELG1 genotox inactive, FLuc modulator inactive and NPC1 prom act inactive.
`CCc1nnc(NS(=O)(=O)c2ccc(NC(=O)OC)cc2)s1` gave Rab9 prom act inactive, ELG1 genotox inactive, FLuc modulator inactive, SMN2 splice enh inactive, NPC1 prom act inactive and KinaseGlo FLuc inactive.
Screening C/C(C/C(C)=C1/SC(=S)NC1=O)=C1\SC(=S)NC1=O returned Rab9 prom act inactive, ELG1 genotox inactive, FLuc modulator 27µM, SMN2 splice enh inactive, NPC1 prom act inactive and KinaseGlo FLuc inactive.
Screening CC(=O)N1CCC2(CC1)CN(c1ccccn1)C2 returned SMN2 splice enh inactive and KinaseGlo FLuc inactive.
Cc1c(CCNC(=O)c2ccc(C(C)(C)C)cc2)sc2nc(-c3ccc(F)cc3)nn12 was read as FLuc modulator inactive.
For Cc1ccc(NC(=O)Cc2cccs2)cc1Cl the results were Rab9 prom act inconclusive, ELG1 genotox inactive, FLuc modulator 19µM and NPC1 prom act inactive.
Screening CN1CCN(c2ccc(NC(=O)c3ccc([N+](=O)[O-])o3)cc2Cl)CC1 returned Rab9 prom act inconclusive, ELG1 genotox inconclusive, FLuc modulator 9.5µM and NPC1 prom act inconclusive.
Screening O=c1c2c([N+](=O)[O-])cc([N+](=O)[O-])cc2sn1Cc1ccccc1 returned Rab9 prom act inactive, ELG1 genotox inactive, FLuc modulator 9.5µM and NPC1 prom act inactive.
For Cc1cc([N+](=O)[O-])ccc1NC(=O)/C=C/c1cccs1 the results were Rab9 prom act inconclusive, ELG1 genotox inactive, FLuc modulator inconclusive, SMN2 splice enh 16µM, NPC1 prom act inconclusive and KinaseGlo FLuc inactive.
For CN(CCC#N)C(=O)c1cc2c(s1)-c1ccccc1SC2 the results were Rab9 prom act 2.5µM, ELG1 genotox inconclusive, FLuc modulator 11µM and NPC1 prom act 2.2µM.
`CN1CCN(C(=O)/C=C/c2ccc3c(c2)OCO3)CC1` gave Rab9 prom act inactive, ELG1 genotox inactive, FLuc modulator inactive, SMN2 splice enh inactive, NPC1 prom act inactive and KinaseGlo FLuc inactive.
For COc1cc(-c2cc3n(C)c(C)c(CCC(=O)NC4CCCCC4)c(=O)n3n2)cc(OC)c1OC the results were FLuc modulator inactive.
COC(=O)c1cc(-c2ccc(OC)c(OC)c2)n[nH]1 was read as Rab9 prom act inactive, ELG1 genotox inactive, FLuc modulator inactive, SMN2 splice enh inactive, NPC1 prom act inactive and KinaseGlo FLuc inactive.
`CCOc1ccc(-c2cc3nc(C4CCN(C(=O)OC(C)(C)C)CC4)c(C(=O)Nc4ccc(C)c(F)c4)cn3n2)cc1` gave FLuc modulator inactive and SMN2 splice enh inactive.
`Cc1cc(N2CCOCC2)nc2ccc(NC(=O)CCC(=O)N3CCN(c4ccc(F)cc4)CC3)cc12` gave Rab9 prom act inconclusive, ELG1 genotox inactive, FLuc modulator 19µM and NPC1 prom act inactive.
Screening CC(=O)c1cccc(NC(=O)c2noc3c2CCc2ccccc2-3)c1 returned Rab9 prom act 2.51µM, ELG1 genotox inconclusive, FLuc modulator 2.39µM, SMN2 splice enh 3.55µM, NPC1 prom act 3.98µM and KinaseGlo FLuc inactive.
COc1cc2c(cc1OC)C(C)N(C(=O)c1cc(C)on1)CC2 (configuration not stated) was read as Rab9 prom act inactive, ELG1 genotox inconclusive, FLuc modulator inactive and NPC1 prom act inactive.
`N/C(=N\OC(=O)CCCOc1ccccc1)c1ccccn1` gave Rab9 prom act inactive, ELG1 genotox inactive, FLuc modulator 17µM, SMN2 splice enh inactive, NPC1 prom act inactive and KinaseGlo FLuc inactive.
For CCCCNc1c(-c2ccc(-c3cccc(Cl)c3)cc2)nc2ccccn12 the results were Rab9 prom act 3.98µM, ELG1 genotox inactive, FLuc modulator 10.7µM and NPC1 prom act inconclusive.
Screening COc1cc(C(C#N)N2N=C(c3ccccc3)CC2c2ccccc2)ccc1O (configuration not stated) returned Rab9 prom act inactive, ELG1 genotox inconclusive, FLuc modulator inconclusive, SMN2 splice enh inactive, NPC1 prom act inactive and KinaseGlo FLuc inactive.
Screening Cc1cccc(Cn2cccc2CNS(=O)(=O)c2ccc(C)c(C)c2)c1 returned FLuc modulator inactive.
Cc1cc(-n2c(C)cc(C(=O)COc3cccnc3[N+](=O)[O-])c2C)no1 was read as Rab9 prom act inactive, ELG1 genotox inactive, FLuc modulator inactive and NPC1 prom act inactive.
For CC(C)CCOc1ccc(Cn2c(=O)oc3ccccc32)cc1 the results were FLuc modulator inactive and SMN2 splice enh inactive.
For COc1ccc(Cn2c(SCC#N)nc3ccc(N4CCOCC4)cc3c2=O)cc1 the results were Rab9 prom act 3.5µM, ELG1 genotox inconclusive, FLuc modulator inconclusive, SMN2 splice enh inconclusive, NPC1 prom act 3.5µM and KinaseGlo FLuc inactive.
COC(=O)COc1cc2ccccc2cc1C(=O)Nc1ccccc1 was read as Rab9 prom act inactive, ELG1 genotox inactive, FLuc modulator 9.5µM, SMN2 splice enh inactive, NPC1 prom act inactive and KinaseGlo FLuc inactive.
For CC(C)(C)c1cc(NC(=O)Nc2ccccc2)no1 the results were Rab9 prom act 1.26µM, ELG1 genotox inconclusive, FLuc modulator 4.78µM and NPC1 prom act 1.41µM.
COc1ccc2c(c1)c(=O)c(S(=O)(=O)c1ccc(F)cc1)cn2Cc1ccccc1Cl was read as FLuc modulator inactive and SMN2 splice enh inactive.
Screening OC1(C(O)(c2ccc(-c3ccccc3)cc2)c2ccc(-c3ccccc3)cc2)CCCCC1 returned SMN2 splice enh inactive[9.22 µM] and KinaseGlo FLuc inactive[7.66 µM].
Cc1cccc(NC(=O)N2CC(=O)Nc3sc4c(c3C2c2ccccc2)CCCC4)c1C (configuration not stated) was read as FLuc modulator inactive.
